About 1,900 (0.58%) of roughly 330,000 compounds were called active. Roughly 4% stayed inconclusive and do not appear here. These entries were drawn from the full list. Potency and affinity values are given separately. A number with no mark means an inactive call. Cut-off read from the data, not from the text of the source: inconclusive = inhibition above about 70% without an active follow-up result; inactive = below that.
assay: M. tuberculosis growth inhibition, HTS (AID 449762);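 note: bacterial growth assessed after seven days of incubation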; details: M. tuberculosis H37Rv growth inhibition, 7H9 media; at 25 µM; stronger effect = higher value

SMILES	inhibition [%]
Cc1ncc([N+](=O)[O-])n1CC(=O)NC1CCCCCC1	0.9
O=C(Cc1ccc([N+](=O)[O-])cc1)OCc1c(F)cccc1Cl	7.51
CC(C)N(Cc1ccccc1)CC(O)COc1ccc(S(=O)(=O)N2CCOCC2)cc1Cl (stereo not given)	1.09
O=c1cc(-c2ccccc2O)nc(-c2ccccc2)[nH]1	15.5
Cc1nn(-c2ccc(F)cc2)c(Cl)c1/C=C(\CC(=O)O)c1nc2ccccc2s1	-5.29
COc1ccc(C(=O)COC(=O)[C@H](C)Nc2ccc(C(F)(F)F)cc2[N+](=O)[O-])c(OC)c1	11.7
Cc1cc(C)c(C(=O)COC(=O)[C@H](C)Nc2ccc(C(F)(F)F)cc2[N+](=O)[O-])c(C)c1	-3.25
Cc1cccc(NC(=O)CSc2cc(C)c(C#N)c3nc4ccccc4n23)c1	-1.23
CCOC(=O)CSc1cc(C)c(C#N)c2nc3ccccc3n12	9.77
COC(=O)C1=CO[C@@H](O[C@@H]2O[C@H](CO)[C@@H](O)[C@H](O)[C@H]2O)C2C1CC(O)O[C@H]2C (stereo not given in full)	-0.01
COc1ccccc1-c1nnn(C/C(N)=N/O)n1	-5.65
Cc1cc(C)c(NC(=O)CSc2nccn2C)c(C)c1	5.06
COc1ccc(CNC(=O)c2sc3nc4c(c(C(F)(F)F)c3c2N)CCC4)cc1	0.35
COc1ccc(CNC(=O)c2sc3nc4c(c(C(F)(F)F)c3c2N)CCC4)cc1OC	38.5
CC(=O)NCCNC(=O)C1CCC(CNc2nc(=S)[nH]c3ccccc23)CC1 (stereo not given)	-6.34
CC(C)(C)c1ccc(OCCNC(=O)c2ncn[nH]2)cc1	31.8
CCCCNC(=S)N/N=C/c1ccccc1F	31.4
CCOc1cccc(C=NCCc2ccc(OC)c(OC)c2)c1O	-1.63
COc1cccc(C=Nc2cc(C)cc(C)c2)c1O	4.13
CCOc1cccc(/C=N/NC(=S)Nc2ccccc2[N+](=O)[O-])c1O	0.56
Cc1ccc([C@@H]2CC=C(C(=O)O)[C@H](c3ccc(F)cc3)N2S(=O)(=O)c2ccc(C)cc2)cc1	7.16
O=C(O)C(c1ccccc1)N1CCCC1 (stereo not given)	-1.43
Nc1ccccc1Sc1ccccc1[N+](=O)[O-]	-1.08

SMILES	inhibition [%]
Nc1ccccc1SC(C[N+](=O)[O-])c1ccccc1 (stereo not given)	10.3
Cc1ccc(NC(=O)Cn2c3ccc(F)cc3c3nc4n(c(=O)c32)CCS4)cc1F	6.34
CC(C)(C)c1csc(NC(=O)c2ccncc2)n1	6.43
CC(C)(C)c1csc(NC(=O)c2ccccc2O)n1	3.48
O=C(CN1CCN(c2cccc(Cl)c2)CC1)NC1CCCc2ccccc21 (stereo not given)	11.3
O=C(CN1CCN(c2ccccc2Cl)CC1)NC1CCCc2ccccc21 (stereo not given)	7.47
CN(CCNC(=O)C1CCCN(c2ncnc3c2nc2n3CCCCC2)C1)Cc1ccccc1 (stereo not given)	-0.58
CC1CCCN(C(=O)CN2C(=O)NC(C)(c3ccc4ccccc4c3)C2=O)C1 (stereo not given)	3.55
C[C@H](CO)N1C[C@H](C)[C@@H](CN(C)Cc2ccc(-c3ccccc3)cc2)Oc2c(NS(=O)(=O)c3ccc(F)cc3)cccc2C1=O	-1.65
C[C@]12CC[C@H](O)CC1=CC(=O)C1C2CC[C@]2(C)C(=O)CCC12 (stereo not given in full)	-1.13
C[C@]12CC[C@@H](O)CC1=CC(=O)C1C2CC[C@]2(C)C(=O)CCC12 (stereo not given in full)	3.17
NCCCn1cnc2ccccc21	9.6
Cc1nonc1OC(C)CNc1ccc([N+](=O)[O-])cc1 (stereo not given)	8.67
CN1CCN(c2nc(-c3ccco3)cc(C(F)(F)F)n2)CC1	7.69
O=[N+]([O-])c1cnn(-c2nc(-c3ccco3)cc(C(F)(F)F)n2)c1	-2.2
CCn1ncc(/C=N/O)c1C	-7.24
CCOC(=O)C1(CCOc2ccccc2)CCN(Cc2cccc(OC)c2)CC1	8.09
CCOC(=O)C1(CCOc2ccccc2)CCN(Cc2cccc(O)c2)CC1	3.57
Cc1ccc(OCC(=O)N(C)CC(=O)Nc2ccc(F)c(F)c2F)cc1	4.12
Cc1ccc(S(=O)(=O)N2CCN(C3CC4CCC3C4)CC2)cc1 (stereo not given)	-2.36
O=C(CCNS(=O)(=O)c1ccccc1)N1CCN(C(c2ccccc2)c2ccccc2)CC1	4.06
CCOc1ccc(-c2cc(CCCC(=O)NCCCOC)no2)cc1	-1.18
CCOc1ccc(-c2cc(CCCC(=O)NCCc3ccccc3)no2)cc1	-2.4

SMILES	inhibition [%]
CCn1c2c(c3cc(OCC(C)C)ccc31)CCCC2=O	-1.76
COc1ccc(NC(=O)CS(=O)(=O)c2cn(CC(=O)N3CCOCC3)c3ccccc23)cc1OC	-16
O=S1(=O)N=C(SCCO)c2ccccc21	8.5
Cc1ccc(SC2=C(Sc3ccc(C)cc3)C(=O)c3ccccc3C2=O)cc1	-5.39
COc1cc(C(=O)OCC(=O)Nc2ccccc2C(=O)NC2CC2)c([N+](=O)[O-])cc1OC	-0.465
COc1cccc(C2C(C#N)=C(N)OC(C(C)(C)C)=C2C#N)c1 (stereo not given)	-2.5
COC(=O)c1c(NC(=S)Nc2ccc(C(=O)N3CCOCC3)cc2)sc2c1CCC2	-7.13
O=C(NCCN1CCCC1)c1ccc(Cn2c(=S)[nH]c3ccc(Br)cc3c2=O)cc1	64.3
CN(C)CCNC(=O)c1ccc2c(=O)n(Cc3ccc(Cl)cc3)c(=S)[nH]c2c1	2.11
C/C(=N/NC(=O)c1cc(C)[nH]n1)c1ccncc1	0.52
CC1CCN(C(=O)C2CCCCN2S(=O)(=O)c2cccc([N+](=O)[O-])c2)CC1 (stereo not given)	0.51
COC(=O)c1[nH]c2ccccc2c1NC(=O)C(C)N1CCN(C(=O)c2ccco2)CC1 (stereo not given)	-9.02
CCOC(=O)c1sc(NC(=O)c2cc(-c3ccc(C)cc3)nc3ccccc23)c(C#N)c1C	1.87
COc1cccc(NS(=O)(=O)c2c(C)n(C)c(=O)n(C)c2=O)c1	-4.03
Cc1ccc(C)c(N2CCN(S(=O)(=O)c3ccc(-c4cc(C)no4)s3)CC2)c1	6.24
Cc1nn(-c2ccc([N+](=O)[O-])cc2)c2c1C(c1ccc(OC(F)F)cc1)N1C(=N2)C(=O)Nc2ccccc21 (stereo not given)	65.4
Cc1nn(-c2ccc([N+](=O)[O-])cc2)c2c1C(c1cccc(Br)c1)N1C(=N2)C(=O)Nc2ccccc21 (stereo not given)	15.9
Cc1cc(C(=O)NCC(=O)OCC(=O)Nc2ccc(OC(F)F)cc2)ccc1[N+](=O)[O-]	-2.28
CC(C)NC(=O)[C@@H]1CSC2c3ccccc3C(=O)N21 (stereo not given in full)	-1.97
O=C(C[C@@H]1C/C=C\CCCC(=O)OC[C@@H]2CCCN2C1=O)N[C@H](CO)Cc1ccccc1	7.5
Cc1cc(SCC(=O)NCCN2C(=O)CSC2=O)nc2c(C)cccc12	4.1
Cc1cccc2c1-c1sc(C(=O)Nc3cccc([N+](=O)[O-])c3C)cc1CO2	-9.42
Cc1cccc(NC(=O)c2cc3c(s2)-c2c(C)cccc2OC3)n1	0.14

SMILES	inhibition [%]
Cc1cccc(OCCCC(=O)Nc2nccs2)c1C	8.02
O=C(c1sccc1-c1ccccc1)N1CCN(S(=O)(=O)c2ccccc2)CC1	-22.5
COCCNc1nc(SCC(=O)N2CCN(c3ccccc3OC)CC2)nc2ccccc12	-10.5
COc1ccc2c3n([n+]([O-])c2c1)CCN=C3c1ccc(C)cc1	17
[O-][n+]1c2ccccc2c2n1CCN=C2c1ccc(Cl)cc1	0.84
O=C(O)c1ccc(Cn2ccc3ccccc32)o1	2
CCOc1ccccc1NC(=O)CSC1=C(C#N)C(c2ccco2)C(C(=O)Nc2nc3ccccc3s2)=C(C)N1 (stereo not given)	49.6
CC1=C(C(=O)Nc2ccccc2)C(c2ccco2)C(C#N)=C(SCC(=O)Nc2cccc(C)c2C)N1 (stereo not given)	-1.31
CC(=O)C1=C(C)NC(SCC(N)=O)=C(C#N)C1c1ccco1 (stereo not given)	-6.56
CC(=O)C1=C(C)NC(SCC(=O)c2ccc(Cl)cc2)=C(C#N)C1c1ccco1 (stereo not given)	2.1
CCOc1ccccc1CN1CCN(CC2CC2)CC1CCO (stereo not given)	-1.16
COCCCNC(=O)CC(NCCCOC)C(=O)O (stereo not given)	0.77
COC(=O)c1ccc(NS(=O)(=O)N(C)C)cc1	-1.07
Nc1c(N(CCC2=CCCCC2)C(=O)c2ccco2)c(=O)[nH]c(=O)n1Cc1ccccc1	9.03
Cc1ccc(C(=O)N(CCC2=CCCCC2)c2c(N)n(Cc3ccccc3)c(=O)[nH]c2=O)o1	6.47
CS(=O)(=O)c1ccc(Cl)c(NC(=O)COC(=O)CCN=C2NS(=O)(=O)c3ccccc32)c1	-3.06
O=C(CCl)NN1C(=O)NC(c2ccccc2)(c2ccccc2)C1=O	2.88
Cc1ccc(S(=O)(=O)NCC(=O)OCc2cc(=O)oc3cc(C)ccc23)cc1	-1.73
O=C(NC(=S)Nc1ccc2[nH]c(=O)[nH]c2c1)c1ccccc1F	-4.55
Clc1ccc2c(c1)C(OC1CN3CCC1CC3)c1ccccc1CS2 (stereo not given)	9.17
Brc1ccc2c(c1)C(C1=NCCN1)c1ccccc1CS2 (stereo not given)	0.75
